Bioassay records (PubChem)
The entries come from a sample that favours hits as a whole.
SF1 inhibitor – SF-1 (human) inhibition; CHO-K1 Gal4-SF-1 LBD luciferase reporter; inhibition, % at 10 µM; 65,000 tested, 0.55% active;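 active = inhibition above the mean inhibition of all tested compounds plus 3 SD, cut at about 48% in these data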;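 also: 0% = SF-1 transfected cells with DMSO and 100% = mock-transfected cells lacking SF-1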
Target sequence (Q13285 whole entry, looked up, the tested form may be a part): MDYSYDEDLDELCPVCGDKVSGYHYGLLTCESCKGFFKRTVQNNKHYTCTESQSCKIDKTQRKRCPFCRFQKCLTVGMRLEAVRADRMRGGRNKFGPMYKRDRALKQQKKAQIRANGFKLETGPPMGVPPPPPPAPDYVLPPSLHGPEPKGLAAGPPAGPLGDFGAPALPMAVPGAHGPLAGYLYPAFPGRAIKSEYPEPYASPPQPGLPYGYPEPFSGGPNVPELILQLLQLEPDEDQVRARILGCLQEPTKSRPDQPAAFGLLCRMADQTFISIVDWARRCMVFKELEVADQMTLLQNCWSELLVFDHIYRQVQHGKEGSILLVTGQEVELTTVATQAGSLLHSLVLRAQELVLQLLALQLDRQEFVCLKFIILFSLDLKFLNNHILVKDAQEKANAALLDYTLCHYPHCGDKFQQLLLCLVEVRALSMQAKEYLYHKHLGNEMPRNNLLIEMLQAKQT
Starred values were filed as active, the others as inactive.

`CCOC(=O)C1CCN(C(=O)c2ccc(Cl)c(S(=O)(=O)N3CCOCC3)c2)CC1` gave SF1 inhibitor -4.
CC1Cc2ccccc2N1S(=O)(=O)c1ccc2c(c1)n(C)c(=O)c(=O)n2C (centres undefined) was read as SF1 inhibitor -12.
For CCOC(=O)N1CCN(C(=O)C(C)n2nc(C)n3c(cc4sccc43)c2=O)CC1 (centres undefined) the results were SF1 inhibitor 12.
`CC(C(=O)NCc1ccccc1)N1C(=O)C2CC=C(Cl)CC2C1=O` (centres undefined) gave SF1 inhibitor 19.
Cn1c(C(=O)O)c(CC(=O)NCC2COc3ccccc3O2)c2ccccc21 (centres undefined) was read as SF1 inhibitor 17.
`Clc1cc(Cl)c2nc(N3CCOCC3)sc2c1` gave SF1 inhibitor -58.
`COc1ccc(-c2nc3c(Br)c(N)c(Br)cc3o2)cc1` gave SF1 inhibitor -73.
`COc1ccc(CCn2c(-c3ccco3)nc3nc4ccccc4nc32)cc1` gave SF1 inhibitor -29.
For COc1ccc(Oc2c(C)oc3c(CN(C)C)c(O)ccc3c2=O)cc1 the results were SF1 inhibitor 0.
`Cc1cc(Nc2ccccc2)n(-c2ccccc2)n1` gave SF1 inhibitor 6.
For O=C(CNS(=O)(=O)c1ccc(Br)s1)Nc1ccc2c(c1)OCCO2 the results were SF1 inhibitor -27.
CCOC(=O)C1CCN(C(=O)CN(C)S(=O)(=O)c2cc(C)ccc2OC)CC1 was read as SF1 inhibitor -4.
Screening Cc1sc(NC(=O)c2ccco2)c(C(c2cccnc2)N2CCN(c3ccc(F)cc3)CC2)c1C (centres undefined) returned SF1 inhibitor 48*.
`CCOCC(=O)Nc1nc2ccc(OC)cc2s1` gave SF1 inhibitor -51.
For COC(=O)COC(=O)c1ccc(O)cc1 the results were SF1 inhibitor 11.
COC(=O)CC(=O)CSc1nc2c(cc1C#N)CCCCC2 was read as SF1 inhibitor -78.
O=C(CSc1ccccn1)N1CCN(c2ccccc2)CC1 was read as SF1 inhibitor -1.
For CCOC(=O)c1c(C)[nH]c(C)c1C(=O)COC(=O)CCOc1ccccc1OC the results were SF1 inhibitor -2.
Screening CN(C)S(=O)(=O)c1ccc(C(=O)N2CCC(c3nc4ccccc4o3)CC2)cc1 returned SF1 inhibitor -6.
Screening COc1ccc(N(CC(=O)NCCSC(C)(C)C)S(C)(=O)=O)c(OC)c1 returned SF1 inhibitor -10.
For c1ccc(-c2nc3ccccc3s2)nc1 the results were SF1 inhibitor -60.
CC1CCN(CCCNC(=O)c2ccc(CS(=O)(=O)Cc3ccccc3F)o2)CC1 was read as SF1 inhibitor -8.
For Cc1ccccc1NC(=O)N1CCCC(c2nc(-c3ccc(C(C)C)cc3)no2)C1 (centres undefined) the results were SF1 inhibitor 51*.
`COc1cccc(NC(=O)c2nc3ncccn3n2)c1` gave SF1 inhibitor -10.
Screening COc1ccc2[nH]c3nc(SC(C)C)nnc3c2c1 returned SF1 inhibitor 63*.
O=C(CSc1nnc(COc2cccc3cccnc23)o1)N1CCc2ccccc21 was read as SF1 inhibitor 53*.
Oc1c(CN2CCOCC2)cc(COCc2ccccc2)c2cccnc12 was read as SF1 inhibitor 73*.
For CC(C)c1ccc(NC(=O)C2CCCN(S(=O)(=O)c3cnc[nH]3)C2)cc1 (centres undefined) the results were SF1 inhibitor -6.
Screening Cc1occc1C(=O)Nc1ccc2c(c1)OCO2 returned SF1 inhibitor -53.
Screening Cc1ccc(S(=O)(=O)Nc2nc(C)cc(NCCN)n2)cc1 returned SF1 inhibitor -8.
CC(C)c1nc2oc3c(N4CCNCC4)ncnc3c2c2c1CCC2 was read as SF1 inhibitor -15.
`Cn1cccc1CNC(=O)Nc1ccc(Cl)c(Cl)c1` gave SF1 inhibitor -66.
Cc1ccc(-c2nc3nc4ccccc4nc3n2Cc2ccco2)cc1 was read as SF1 inhibitor 59*.
For CN(Cc1ccccc1)Cc1nc2c(c(=O)n(C)c(=O)n2C)n1CCc1ccccc1 the results were SF1 inhibitor 5.
Screening CCCn1c(=C(C#N)C#N)s/c(=C2\C=Cc3ccccc3N2CC)c1=O returned SF1 inhibitor 16.
`Cc1noc(C)c1COC(=O)c1cccnc1SCC(=O)Nc1ccc2c(c1)OCO2` gave SF1 inhibitor -3.
Screening Cn1cnnc1SCC(=O)Nc1ccccc1Sc1ccccc1 returned SF1 inhibitor -1.
COCCNC(=O)C(C)OC(=O)c1nsc(Cl)c1Cl (centres undefined) was read as SF1 inhibitor 5.
Screening COc1ccc(C(=O)NC(=O)Nc2cc(C)ccn2)cc1 returned SF1 inhibitor 89*.
For COc1cccc(OCc2nc3ncc(Br)cc3[nH]2)c1 the results were SF1 inhibitor -76.
Screening CS(=O)(=O)N1CCN(c2ccccc2NC(=O)Cc2ccccc2)CC1 returned SF1 inhibitor 1.
COC(=O)c1ccc(C(=O)OC)c(NC(=O)CSc2nnc(-c3ccccc3Cl)o2)c1 was read as SF1 inhibitor 3.
Screening OCCOCCNc1ncnc2c1cnn2-c1ccc(Cl)cc1 returned SF1 inhibitor -64.
`OC(COc1ccc2ccccc2c1Cl)CN1CCOCC1` (centres undefined) gave SF1 inhibitor -54.
`COc1ccc(N2CCN(CCNC(=O)CCNS(=O)(=O)c3cccs3)CC2)cc1` gave SF1 inhibitor -10.
COc1cc(C(=O)NCC(c2ccco2)N2CCCC2)ccc1OCc1c(C)noc1C (centres undefined) was read as SF1 inhibitor -6.
For Clc1ccc2nc(N3CCCCC3)sc2c1 the results were SF1 inhibitor -65.
For CCCC(OC(=O)CN1C(=O)COc2ccccc21)C(=O)NC1CCCC1 (centres undefined) the results were SF1 inhibitor 11.
`CCSc1nnc(NC(=O)c2ccccn2)s1` gave SF1 inhibitor 55*.
For COc1ccc(/C=N\n2nnc3ccccc32)cc1 the results were SF1 inhibitor 70*.
`c1ccc(-c2cc(N3CCOCC3)nc(-c3ccccc3)n2)cc1` gave SF1 inhibitor 2.
For COc1ccccc1-c1ccc(NC2CCCCC2)nn1 the results were SF1 inhibitor -80.
Screening Cc1cccc(-n2ncc3c(NCc4ccccc4)ncnc32)c1 returned SF1 inhibitor -82.
O=S(=O)(NCc1cn2ccsc2n1)c1ccc(Oc2ccccc2)cc1 was read as SF1 inhibitor 52*.
For O=C(CN1CCC(n2nnc3cc(F)ccc32)CC1)NC1CC1 the results were SF1 inhibitor -1.
`C=CCn1c(C)cc(C(=O)CSc2nnc(NCc3ccccc3)s2)c1C` gave SF1 inhibitor -59.
c1csc(-c2ccc3ccccc3n2)c1 was read as SF1 inhibitor -79.
COc1cccc(NC(=O)CN2CCN(c3ccccc3F)CC2)c1 was read as SF1 inhibitor -14.
`COc1ccc(-c2nnc(NC(=O)c3ccc(S(=O)(=O)N4COCC4(C)C)cc3)o2)cc1` gave SF1 inhibitor 50*.
Screening CSc1oc(-c2ccco2)nc1S(=O)(=O)c1ccccc1 returned SF1 inhibitor 7.
COc1ccc2nc(NC(=O)c3ccoc3C)sc2c1 was read as SF1 inhibitor 20.
`COc1cccc(Cn2c(NCc3ccco3)nc3c2c(=O)n(C)c(=O)n3C)c1` gave SF1 inhibitor 63*.
`CCc1ccc2[nH]cc(C(=O)N3CCCCCC3)c(=O)c2c1` gave SF1 inhibitor 1.
For Cc1ccc2oc(=O)c3cnn(CC(=O)N4CCCCC4C)c3c2c1 (centres undefined) the results were SF1 inhibitor -10.
